Assay outcomes: PubChem BioAssay, National Center for Advancing Translational Sciences (NCATS)
In the library only some 21% were active in any assay of this set; here they are far more common.
Shiga toxin inh – blocks Shiga toxin action in Vero cells; 290,000 compounds, 9.2% hits; inhibition, % at 38.7 µM; Vero cells, Shiga toxin protein synthesis inhibition reporter; AID 2315; in the data active = inhibition mostly above about 28%, no sharp cut-off; inactive = mostly below about 43%; note: 0% is about no effect
Pf growth 48h – inhibits P. falciparum growth in the first generation, 48 h; 310,000 compounds, 5.9% hits; P. falciparum luciferase growth in erythrocytes, 48 h; AID 504832; Potency, µM (highest dose often 28.7 µM), for inactives: top-dose activity change, negative = inhibition, most hits filed as inhibitors; note: potency is the fitted concentration of half-maximal effect; % is set by controls: 0 for no effect and ±100 for the full control effect
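Read-out is firefly luciferase luminescence from an integrated reporter in P. falciparum, so falling signal marks reduced parasite growth. Infected erythrocytes were at 2% hematocrit and 0.1% parasitemia (final) in Albumax-supplemented RPMI 1640.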
Pf growth 96h – inhibits malaria parasite growth, 96 h; 320,000 compounds, 6.9% hits; AID 504834; P. falciparum luciferase reporter growth, 96 h; Potency, µM (series often up to 28.7 µM), inactives show at the top dose activity change, negative = inhibition, actives largely listed as inhibitors; note: potency is the fitted concentration of half-maximal effect; % is set by controls: 0 for no effect and ±100 for the full control effect
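P. falciparum expressing integrated firefly luciferase, in erythrocytes at 2% hematocrit, 0.05% parasitemia, incubated with compounds 96 h at 37 C, 5% CO2. Growth inhibition read as loss of luminescence; two-generation exposure targets delayed-death apicoplast inhibitors.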
CHX counter – counter-screen for Shiga toxin inhibitors: cycloheximide protein synthesis inhibition. cell reporter, cycloheximide protein synthesis inhibition counterscreen. max response, %. 300,000 compounds, 12% hits; in the data active = max response mostly above about 13%, no sharp cut-off; inactive = mostly below about 14%; note: read at 38.3 µM for the half of the compounds with a filed dose; 0% is about no effect
An asterisk follows results filed as active; [ ] = remark or other dose. Unless noted, calls come from the whole dose curve; as a rule, active = well fitted inhibition curve with a large enough effect; inconclusive = small, poorly fitted or top-dose-only effect, or another doubt; inactive = no such curve, though single readings can be large or run the other way.

What do the screens show for `Cc1cccc(NC(=O)c2sc(C)nc2C)c1`?
Shiga toxin inh: 84*; Pf growth 48h: 216%; Pf growth 96h: 212%; CHX counter: 50*

How did Cc1c(C)n(C)c2ccc(C(=O)NCCCN(C)C3CCCCC3)cc12 do in these assays?
Shiga toxin inh: -8; Pf growth 48h: 0%; Pf growth 96h: inconclusive; CHX counter: -5

How did CSCC[C@H](NC(=O)COc1ccc(Cl)cc1Cl)c1nc2ccccc2[nH]1 do in these assays?
Shiga toxin inh: -11; Pf growth 48h: -5%; Pf growth 96h: inconclusive; CHX counter: 1

How did N#Cc1c(/N=C/N2CCOCC2)sc2c1CCCCC2 do in these assays?
Shiga toxin inh: 107*; Pf growth 48h: 156%; Pf growth 96h: inconclusive; CHX counter: 24

What do the screens show for `O=C(O)c1ccc(CS(=O)(=O)c2c(Cl)cccc2Cl)o1`?
Shiga toxin inh: 1; Pf growth 48h: 21%; Pf growth 96h: inconclusive; CHX counter: -1

Results for CCOC(=O)[C@@H]1[C@H]2COc3ccccc3[C@@H]2N2C(=O)N(c3ccc(Cl)cc3)C(=O)[C@@]12C ?
Shiga toxin inh: -5; Pf growth 48h: -6%; Pf growth 96h: 10%; CHX counter: -1

What do the screens show for `C#Cc1ccc([C@H]2C=C(C(=O)Nc3ccccc3)O[C@@H](OCc3ccc(CO)cc3)C2)cc1`?
Shiga toxin inh: 20; Pf growth 48h: 7.4µM*; Pf growth 96h: 7.4µM*; CHX counter: 5

Results for COc1cc(-n2c(=O)c3ccccc3n(Cc3cc(=O)n4ccccc4n3)c2=O)cc(OC)c1OC ?
Shiga toxin inh: -8; Pf growth 48h: 7%; Pf growth 96h: inconclusive; CHX counter: -3

How did COc1ccc(S(=O)(=O)NC(C)C(=O)NCc2ccccn2)cc1OC (stereo not drawn) do in these assays?
Shiga toxin inh: 2; Pf growth 48h: 18%; Pf growth 96h: -20%; CHX counter: -5

Results for Cc1cc(C(F)(F)F)n2ncc(-c3cccc(Br)c3)c2n1 ?
Shiga toxin inh: -4; Pf growth 48h: 18%; Pf growth 96h: 0%; CHX counter: 14

How did CCCc1cc(=O)[nH]c(SCC(=O)Nc2cccc(S(=O)(=O)N3CCCCC3)c2)n1 do in these assays?
Pf growth 48h: -7%; Pf growth 96h: inconclusive

How did Cc1ccccc1C(=O)NC(C(N)=O)P(=O)(OC(C)C)OC(C)C (stereo not drawn) do in these assays?
Shiga toxin inh: -10; Pf growth 48h: 0%; Pf growth 96h: 4%; CHX counter: 1

What do the screens show for `Cc1cc(NC(=O)Cn2c(=O)n(Cc3ccccc3)c(=O)c3ccccc32)no1`?
Shiga toxin inh: 9; Pf growth 48h: 9.3µM*; Pf growth 96h: 0%; CHX counter: 7

How did c1ccc(-c2nnc(CSc3nncs3)o2)cc1 do in these assays?
Shiga toxin inh: 63*; Pf growth 48h: 101%; Pf growth 96h: 68%; CHX counter: 46*

How did O=C(Nc1nc2ccccc2n1CCN1CCOCC1)c1ccc(COc2ccccc2Br)o1 do in these assays?
Shiga toxin inh: -5; Pf growth 48h: inconclusive; Pf growth 96h: -13%[5.75 µM]; CHX counter: 1

How did CC(C)NC(=O)COC(=O)c1ccccc1C(=O)c1ccccc1 do in these assays?
Shiga toxin inh: -3; Pf growth 48h: 6%; Pf growth 96h: 12%; CHX counter: -4

Results for COc1ccccc1NC(=O)C1=C(C)Nc2nc(SCc3cccc(F)c3)nn2C1c1ccc(C(=O)O)cc1 (stereo not drawn) ?
Pf growth 48h: -6%; Pf growth 96h: 16%

What do the screens show for `O=C(NC(=S)NCCC1=CCCCC1)c1cccnc1`?
Shiga toxin inh: 40*; Pf growth 48h: inconclusive; Pf growth 96h: inconclusive; CHX counter: 14*

Results for CN(CC(=O)Nc1ccc(F)c(F)c1)S(=O)(=O)c1cccc2cccnc12 ?
Shiga toxin inh: 7; Pf growth 48h: 2%; Pf growth 96h: 13µM*; CHX counter: -3

What do the screens show for `c1ccc2nc(-c3nccs3)ccc2c1`?
Shiga toxin inh: 96*; Pf growth 48h: 56%; Pf growth 96h: 0%; CHX counter: 28*

Results for COc1ccccc1C(=O)N/N=C(\C)CC(=O)Nc1ccc(Nc2ccccc2)cc1 ?
Shiga toxin inh: 25; Pf growth 48h: inconclusive; Pf growth 96h: -17%; CHX counter: 12

How did COc1ccc(NC(=O)CS(=O)(=O)c2ccc(Br)cc2)cc1 do in these assays?
Shiga toxin inh: -4; Pf growth 96h: 8%; CHX counter: 5

What do the screens show for `COc1ccc(/C(O)=C2/C(=O)C(=O)N(c3ccccn3)C2c2cccc(Cl)c2)cc1` (stereo not drawn)?
Shiga toxin inh: -3; Pf growth 48h: inconclusive; Pf growth 96h: inconclusive; CHX counter: 1

What do the screens show for `COc1ccc(NC(=O)C(NC(=O)OC(C)(C)C)C(C)OCc2ccccc2)cc1` (stereo not drawn)?
Shiga toxin inh: 11; Pf growth 48h: 1%; Pf growth 96h: 1.7µM*; CHX counter: 3

Results for CN(C(=O)COC(=O)c1ccc2c(c1)OCO2)c1c(N)n(Cc2ccccc2)c(=O)[nH]c1=O ?
Pf growth 48h: -5%; Pf growth 96h: -1%

What do the screens show for `CC1CCCN(C(=O)c2nn(C)c3c2CS(=O)(=O)c2ccccc2-3)C1` (stereo not drawn)?
Shiga toxin inh: -7; Pf growth 48h: 17%; Pf growth 96h: 1%; CHX counter: 7

What do the screens show for `O=C(CC(SCc1ccco1)c1ccc(O)cc1)c1cccs1` (stereo not drawn)?
Shiga toxin inh: 115*; Pf growth 48h: 115%; Pf growth 96h: 122%; CHX counter: 37*

What do the screens show for `Fc1ccc(Sc2nc(-c3ccccc3)nnc2C(F)(F)F)cc1`?
Shiga toxin inh: -2; Pf growth 48h: 8.3µM*; Pf growth 96h: 13µM*; CHX counter: 1

Results for CC(=O)Nc1ccccc1NC(=O)C/C(C)=N/NC(=O)c1ccccn1 ?
Shiga toxin inh: 61*; Pf growth 48h: 69%; Pf growth 96h: inconclusive; CHX counter: 38*

How did Cc1ccccc1NC(=O)Cc1c[nH]c2ccccc12 do in these assays?
Shiga toxin inh: 5; Pf growth 48h: 5%; Pf growth 96h: -9%; CHX counter: 1

How did O=C(CCC(=O)N1CCOc2ccccc21)NCCN1CCOCC1 do in these assays?
Shiga toxin inh: -2; Pf growth 48h: 12%; Pf growth 96h: -27%; CHX counter: -2

How did Cc1cc(NC(=O)CSc2nc3cc4c(cc3c(=O)n2CCc2ccccc2)OCO4)no1 do in these assays?
Shiga toxin inh: 1; Pf growth 48h: -17%; Pf growth 96h: inconclusive; CHX counter: 9.4*

Results for Cc1ccc(SCC(Cc2ccccc2)N2CCN(CC(C)C)CCC2=O)cc1 (stereo not drawn) ?
Shiga toxin inh: 50*; CHX counter: 28

How did Cc1ccnc2c1ccc1c(C)ccnc12 do in these assays?
Pf growth 48h: 2.6µM*; Pf growth 96h: 4.7µM*

What do the screens show for `O=C(c1cc(F)ccc1F)C1CCCN(Cc2cc(Cl)ccc2O)C1` (stereo not drawn)?
Pf growth 48h: 4.1µM*; Pf growth 96h: inconclusive; CHX counter: -1

How did Cc1cc(C)cc(N(CCC#N)C(=O)COC(=O)c2ccc(OCc3c(C)noc3C)cc2)c1 do in these assays?
Pf growth 48h: inconclusive; Pf growth 96h: 10µM*
